PD-1 reversal: reversal of PD-1 mediated T-cell inhibition; primary human CD4 T cells, PD-L1 beads, CellTiter-Glo 96 h; activation, % (test concentration not listed); 29,000 tested, under 10 active; AID 2316; call rule not given here
YB-1 expr inh: YB-1 expression inhibition; U2OS, qRT-PCR YB-1 vs CDIP delta delta Cp, 16 h; active compounds read high; zero = DMSO, each unit about twofold; AID 434959; hit rate 0.37% among 30,000; delta delta Cp (YB-1 minus CDIP) (no concentration beside the values);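 active = delta delta Cp rounded down to an integer at or above 3, about 3 SD of DMSO wells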;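 note: higher means less YB-1 transcript or more CDIP transcript relative to DMSO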
ROS inducer: inducers of reactive oxygen species in cancer cells. ROS induction (% of piperlongumine), % at 10 µM. U2OS ROS induction, H2DCF-DA fluorescence. hit rate 2% among 46,000; in the data active = ROS induction above about 79%, passing the limit was not always enough; inconclusive = no clear call, values can overlap the other calls
Of the large screens only hits and unclear results are named; the others gave an inactive call. A selection: hits, their analogues and other compounds. The true share with any hit is near 2.1%.

C[C@H]1CN([C@@H](C)CO)C(=O)Cc2cc(NS(=O)(=O)c3ccccc3)ccc2O[C@H]1CN(C)Cc1ccc(Oc2ccccc2)cc1	none (no result: PD-1 reversal)
CCC1=NC(C(F)(F)F)(C(F)(F)F)C2=C(CC(C)(C)CC2=O)N1Cc1ccccc1	ROS inducer 120
C[C@@H]1CN([C@H](C)CO)C(=O)Cc2cc(NS(=O)(=O)c3ccc(Cl)cc3)ccc2O[C@@H]1CN(C)Cc1ccc(Oc2ccccc2)cc1	ROS inducer 86
N#Cc1ccccc1NC(=O)CN1CCC(C(N)=O)CC1	none (no result: YB-1 expr inh)
C[C@@H]1CN([C@H](C)CO)C(=O)c2cc(NC(=O)C3CC3)ccc2O[C@H]1CN(C)C(=O)NC1CCCCC1	none
C[C@@H]1CN([C@@H](C)CO)C(=O)c2cc(NC(=O)C3CC3)ccc2O[C@H]1CN(C)C(=O)NC1CCCCC1	YB-1 expr inh 21 (no result: PD-1 reversal)
C[C@@H]1CN([C@H](C)CO)C(=O)Cc2cc(NS(=O)(=O)c3cn(C)cn3)ccc2O[C@@H]1CN(C)Cc1ccc(Oc2ccccc2)cc1	ROS inducer 80
C[C@H](CO)N1C[C@H](C)[C@H](CN(C)Cc2ccc(Oc3ccccc3)cc2)Oc2ccc(NS(=O)(=O)c3ccc(F)cc3)cc2CC1=O	ROS inducer 114
O=C(NCc1ccccn1)c1ccc(NC(=O)c2ccco2)cc1	none (no result: YB-1 expr inh)
COc1cccc(S(=O)(=O)N(C)C[C@@H]2Oc3ncc(C#Cc4ccc(C(F)(F)F)cc4)cc3C(=O)N([C@H](C)CO)C[C@@H]2C)c1	ROS inducer 129 (no result: PD-1 reversal)
COCCOC(=O)N1C(=O)[C@@]2(c3cc(C#CC4(O)CCCCCC4)ccc31)[C@H](C(=O)N1CCN(c3ncccn3)CC1)[C@H]1C(=O)O[C@H](c3ccccc3)[C@H](c3ccccc3)N1[C@@H]2c1ccc(O)cc1	none (no result: PD-1 reversal)
C[C@H]1CN([C@@H](C)CO)C(=O)Cc2cc(NS(=O)(=O)c3cn(C)cn3)ccc2O[C@H]1CN(C)Cc1ccc(-c2ccccc2)cc1	ROS inducer 95
C[C@@H]1CCCCO[C@H](CN(C)C(=O)Nc2ccc3c(c2)OCO3)[C@@H](C)CN([C@H](C)CO)C(=O)c2cc(NC(=O)C3CCCCC3)ccc2O1	none
N#Cc1c(C(F)(F)F)cc(-c2cccs2)nc1SCC(=O)Nc1ccccc1C(F)(F)F	none (no result: YB-1 expr inh)
C[C@H](CO)N1C[C@H](C)[C@H](CN(C)Cc2ccc(C(F)(F)F)cc2)Oc2c(NC(=O)c3ccc(-c4nccs4)cc3)cccc2C1=O	none (no result: PD-1 reversal)
O=c1ccc2cc3c(-c4ccc(F)cc4)coc3cc2o1	none (no result: PD-1 reversal, YB-1 expr inh)
CC1=NN(C(=O)c2ccc(Cl)cc2)C(C)(C)C1	none
C/C=C(\C)C(=O)OC1CCC(=O)OC1/C=C/C(O)C(C)O (centres undefined)	none
C[C@H](CO)N1C[C@H](C)[C@@H](CN(C)C(=O)Nc2ccc3c(c2)OCO3)Oc2ccc(NC(=O)CCCCCC(=O)Nc3ccccc3N)cc2C1=O	none
NS(=O)(=O)c1ccc(NC(=S)NCCN2CCOCC2)cc1	none (no result: YB-1 expr inh)
CC(C(=O)Nc1cccnc1)N(c1ccc(Cl)cc1)S(C)(=O)=O (centres undefined)	none (no result: YB-1 expr inh)
C[C@@H]1CN([C@H](C)CO)C(=O)Cc2cc(NS(=O)(=O)c3cn(C)cn3)ccc2O[C@H]1CN(C)Cc1ccc(-c2ccccc2)cc1	none
Cn1nc(C(=O)N2CCN(c3cccc(C(F)(F)F)c3)CC2)c2c1-c1ccccc1OC2	none (no result: PD-1 reversal, YB-1 expr inh)
C[C@H](CO)N1C[C@H](C)[C@H](CN(C)C(=O)Nc2ccc(C(F)(F)F)cc2)Oc2ccc(NC(=O)Nc3ccc4c(c3)OCO4)cc2C1=O	ROS inducer 103
CCCCCC(=O)Cc1cc(O)c(O)c2c1C(=O)Oc1cc(O)c(C(=O)O)c(CCCCC)c1O2	none
C[C@H](CO)N1C[C@H](C)[C@H](CN(C)S(=O)(=O)c2cn(C)cn2)Oc2ncc(C#Cc3ccccc3)cc2C1=O	ROS inducer 120 (no result: PD-1 reversal)
CC1(C)CC(=O)C2=C(C1)N(Cc1ccc(F)cc1)C(=O)C2(NC(=O)c1cccnc1)C(F)(F)F (centres undefined)	none (no result: YB-1 expr inh)
C[C@H]1CN([C@@H](C)CO)C(=O)c2cccc(NC(=O)c3ccc(-c4nccs4)cc3)c2O[C@H]1CN(C)Cc1ccc(Oc2ccccc2)cc1	none
C[C@@H]1CN([C@@H](C)CO)C(=O)Cc2cc(NS(=O)(=O)c3cn(C)cn3)ccc2O[C@@H]1CN(C)Cc1ccncc1	none
C[C@@H]1CN([C@H](C)CO)C(=O)c2cc(NC(=O)C3CC3)ccc2O[C@H]1CN(C)C(=O)Nc1ccc(C(F)(F)F)cc1	none
C[C@@H]1CN([C@H](C)CO)C(=O)c2cccc(NS(=O)(=O)c3ccc(F)cc3)c2O[C@H]1CN(C)CC1CCCCC1	none (no result: PD-1 reversal)
C[C@@H]1CN([C@@H](C)CO)C(=O)c2cc(NS(=O)(=O)c3ccc(F)cc3)ccc2O[C@H]1CN(C)Cc1ccc2c(c1)OCO2	none
CC(C)c1cc(NC2CCCCC2)n2c(nc3ccccc32)c1C#N	ROS inducer 164 (no result: PD-1 reversal, YB-1 expr inh)
C[C@H]1CN([C@@H](C)CO)C(=O)c2cc(NC(=O)Nc3ccc4c(c3)OCO4)ccc2O[C@H]1CN(C)Cc1ccc(C(F)(F)F)cc1	none
C[C@@H]1CN([C@@H](C)CO)C(=O)c2cc(NC(=O)C3CC3)ccc2O[C@@H]1CN(C)C(=O)Nc1ccc(C(F)(F)F)cc1	ROS inducer 80
Cc1cc(C(=O)SCc2ccccc2)nn1Cc1c(Cl)cccc1Cl	none
CCSC1=C(C#N)C(=O)NC(C(C)C)S1 (centres undefined)	none
N#Cc1ccccc1CSc1nnc(N)n1-c1ccccc1	none (no result: YB-1 expr inh)
COC(=O)c1cc(C(=O)NCc2ccco2)cc([N+](=O)[O-])c1	none (no result: YB-1 expr inh)
COC(=O)c1cc(NC(=O)CN(c2ccccc2F)S(C)(=O)=O)ccc1Cl	none (no result: YB-1 expr inh)
Cc1ccccc1Cn1cc(NC(=O)C2CC(c3ccc(Cl)cc3)=NO2)cn1 (centres undefined)	none (no result: YB-1 expr inh)
C/C=C/C=C/C(=O)c1cc(C)c(O)c(C)c1O	ROS inducer 102
CCn1c(SCC(=O)Nc2cccc(OC)c2)nnc1-c1cccc(C)c1	none (no result: YB-1 expr inh)
Nc1cc(-c2ccccc2)c2ccccc2n1	none (no result: PD-1 reversal, YB-1 expr inh)
C[C@@H]1CN([C@H](C)CO)C(=O)c2cc(NC(=O)Nc3ccc4c(c3)OCO4)ccc2O[C@H]1CN(C)Cc1ccc(C(F)(F)F)cc1	ROS inducer 119
C[C@H]1CN([C@@H](C)CO)C(=O)Cc2cc(NS(=O)(=O)c3cn(C)cn3)ccc2O[C@@H]1CN(C)Cc1ccncc1	ROS inducer 79
C[C@@H]1CN([C@H](C)CO)C(=O)c2cccc(NC(=O)c3ccc(-c4nccs4)cc3)c2O[C@@H]1CN(C)S(=O)(=O)c1cccs1	none (no result: PD-1 reversal)
COc1ccc2c(c1OC)C(=O)OC2Nc1nc2ccc(OC(F)(F)F)cc2s1 (centres undefined)	none (no result: PD-1 reversal, YB-1 expr inh)
COC(=O)CCCCCCC(=O)N/N=C/c1cccc(NC(=O)OC(C)(C)C)c1	none (no result: PD-1 reversal)
COCCOC(=O)N1C(=O)[C@@]2(c3ccccc31)[C@H](C(=O)NC[C@H](O)c1ccccc1)[C@H]1C(=O)O[C@H](c3ccccc3)[C@H](c3ccccc3)N1[C@@H]2c1ccc(OCCO)cc1	ROS inducer 84 (no result: PD-1 reversal)
